Arbovirus anti – antivirals against arbovirus infection; arbovirus infection cell-based antiviral screen; inhibition, % at 10 µM; 200,000 compounds, 0.37% hits; AID 1251; in the data active = inhibition above about 30%
WT yeast gro inh – growth inhibition of WT yeast, mitochondrial fusion screen | AID 1362 | inhibition, % at 10 µM | 190,000 compounds, 2.1% hits | mitochondrial fusion phenotypic screen, WT strain; in the data active = inhibition above about 58%; tested in S. cerevisiae
CHOP inh – blocks CHOP induction under ER stress; CHO-K1 CHOP-promoter luciferase, tunicamycin-induced, 15-18 h; inhibition, % at 10 µM; 220,000 compounds, 3.8% hits;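 active = compounds that reduced the stress-induced luciferase reporter signal by more than about 70% of percent inhibition, limit read from the data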;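 note: 0% = tunicamycin plus vehicle and 100% = wells without tunicamycin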
L major viab – Leishmania major promastigote growth inhibition; Leishmania major promastigotes, resazurin fluorescence viability; inhibition, % at 10 µM; AID 1063; 200,000 compounds, 9% hits; in the data active = inhibition above about 50%;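 note: promastigotes grown with compound for 44 hours at 28 °C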
* = called active by the depositor; · = not tested or not shown. In the library only some 12% were active in any assay of this set; here they are far more common.

SMILES	Arbovirus anti	WT yeast gro inh	CHOP inh	L major viab
OCCN1CCN(C(=S)Nc2ccc(SC(F)F)cc2)CC1	-4	-1	32	14
CCOc1nc(Nc2ccc(OC)c(Cl)c2)nc(OCC)n1	-13	25	83*	35
Oc1ccc(Nc2nc(N3CCCC3)c3ccccc3n2)cc1	-38	27	·	100*
CCCN1C(=O)/C(=C\C=C2/Sc3ccccc3N2CC)SC1=S	-1	13	12	1
O=C(Cn1c(=O)sc2ccccc21)NCc1ccccn1	-4	9	75*	-7
COc1cccc(-c2ccc(C#N)c(OC(=O)c3c(Cl)cccc3Cl)n2)c1	-21	62*	36	14
Cc1[nH]c2ccccc2c1N=Nc1ccccc1F	-27	72*	-11	-6
Cc1ccc(SCCC(=O)N2CCC(C)CC2)cc1	-2	-3	-1	1
CCOC(=O)C(C)c1nc2ccccc2[nH]c1=O (centres undefined)	1	73*	25	-2
N/C(=N\N=C\c1cccs1)SC1CC(=O)N(c2ccc(Br)cc2)C1=O (centres undefined)	-22	4	5	100*
O=C(Nc1ccc(Cl)c(Cl)c1)OCCNC(=O)c1cccc(Cl)c1	-2	6	62	-4
Cc1ccc(-n2cccc2/C=C2\C(=N)N3N=C(c4ccco4)SC3=NC2=O)cc1	46*	44	-1	14
C=CC(O)(C#CCN(CC)CC)c1ccccc1 (centres undefined)	0	13	29	-3
CCC1CCC(C(=O)NC(C(=O)Nc2ccc3c(c2)OCCO3)C(C)C)CC1 (centres undefined)	-15	-7	83*	1
CC(c1ccccc1)N1CCN(C(=O)CCl)CC1 (centres undefined)	6	-1	-53	76*
C#CCOc1ccc(/C=N/O)cc1Cl	0	13	-29	55*
Cn1c(CN2CCOCC2)nc2cc(NC(=O)COc3ccc([N+](=O)[O-])cc3)ccc21	8	12	23	-3
Cc1ccc(C(C)C)c(OCC(O)CN2CC(C)OC(C)C2)c1 (centres undefined)	-6	7	23	95*
O=C(CN1CCOCC1)NN=C1CCCCCCCCCCC1	-1	-6	25	52*
CC12CC3CC(C)(C1)CC(C(=O)NC(=S)N1CCCCC1)(C3)C2	-9	77*	32	4
CCN(CC)CCCNc1nc(-c2ccccc2)nc2ccccc12	-30	-21	7	72*
CCOC(=O)NC(=S)Nc1c(C)n(C)n(-c2ccccc2)c1=O	-3	2	-2	-5
Cc1nc2cc(-c3cccc(F)c3)nn2c(N2CCN(C(=O)c3ccco3)CC2)c1C	2	-13	-38	11
N/C(=N\OC(=O)CSc1ccccc1)c1ccc([N+](=O)[O-])cc1	0	45	-101	64*
CCCn1c(N)c(C(=O)COc2ccc(Br)cc2F)c(=O)n(C)c1=O	7	3	7	1
SMILES	Arbovirus anti	WT yeast gro inh	CHOP inh	L major viab
O=C(NCc1ccc2[nH]c3c(c2c1)CCCC3)c1ccc(S(=O)(=O)N2CCCC2)cc1	-13	9	77*	10
Cc1ncsc1CCOC(=O)c1ccc(Cl)cc1	9	14	-5	-5
CCCOc1cc(C)c(S(=O)(=O)n2ccc(C)n2)cc1C	8	21	93*	4
CCOC(=O)C1CCN(CC(O)COc2ccc(C(C)=O)cc2)CC1 (centres undefined)	-3	15	-7	92*
CC(C)SC1=NC(C)(C)C=C(/C=C/c2ccc(Cl)cc2Cl)N1	-29	77*	22	95*
COc1ccccc1N1CCN(CCCCCCOc2ccc(F)cc2)CC1	19	21	32	22
O=C(Cn1c(S(=O)(=O)Cc2ccccc2)nc2ccccc21)N1CCCCC1	13	11	-2	42
O=C(NCc1cccnc1)C(=O)NCC(c1ccco1)N1CCN(c2ccccc2F)CC1 (centres undefined)	0	6	4	56*
CN(C)c1ccc(-c2n[nH]c(=S)n2-c2ccccc2)cc1	-1	-1	8	18
CS(=O)(=O)N1CCCC(C(=O)NCCN2CCC(Cc3ccccc3)CC2)C1 (centres undefined)	0	-6	0	89*
COCCNC(=O)COc1cccc(Oc2ccccc2)c1	-2	17	24	-8
Cc1[nH]n2c(=O)cc(C(C)(C)C)nc2c1-c1ccccc1	-24	12	-32	99*
CC(NC(=O)Nn1cnnc1)(C(F)(F)F)C(F)(F)F	-5	1	10	-2
COC(=O)c1cc(CNC(=O)c2cccc(Cl)c2Cl)ccc1OC	-1	-6	18	53*
CCOC(=O)/C=c1\s/c(=C\c2c(OCC)ccc3ccccc23)c(=O)n1CC(=O)NCC1CCCO1 (centres undefined)	-9	-3	37	29
COc1ccc(-c2cc(N3CCCC3)n3ncnc3n2)cc1	-5	14	25	22
C=CC[n+]1c(-c2ccc(Cl)cc2Cl)csc1Nc1c(C)n(C)n(-c2ccccc2)c1=O	-11	24	52	29
CC(C)C(=O)NC(c1ccccc1Cl)c1c(O)ccc2ccccc12 (centres undefined)	-4	5	59	99*
COc1ccc(OC)c(S(=O)(=O)Nc2ccc(O)c3ccccc23)c1	-37	62*	36	100*
COc1ccccc1C(=O)Nc1ccc(N2CCN(C(C)=O)CC2)cc1	-1	-16	77*	-3
CCN(CC)c1nc(C)nc2c1cnn2CCc1ccccc1	-11	4	-26	5
Cc1ccc(S(=O)(=O)N2CCCCC2)cc1NC(=O)Cn1ccsc1=N	2	-7	15	0
CCc1cc2c(NCC3CCCO3)nc(C)nc2s1 (centres undefined)	10	0	41	1
COc1cc(CNCCN2CCOCC2)ccc1OCc1ccccc1Cl	-16	-15	13	92*
Oc1ccc(N2CCN(Cc3ccc(OCCCN4CCCCC4)cc3)CC2)cc1	-19	-13	-2	48
SMILES	Arbovirus anti	WT yeast gro inh	CHOP inh	L major viab
COc1ccc(C(=O)N/N=C/c2cc(Br)ccc2O)cc1OC	·	·	63	·
Cc1ccc(Cl)cc1NC(=S)N1CCC(c2ccccc2)C1 (centres undefined)	-16	59*	8	19
FC(F)(F)c1cccc(OCC2CNC(=S)O2)c1 (centres undefined)	·	·	8	·
CCCCNC(=O)c1cc2c(-c3ccc(Cl)cc3)nn(C)c2s1	2	3	37	-1
Cc1nc2ncnn2c(N2CCN(c3cccc(C(F)(F)F)c3)CC2)c1C	3	10	73*	11
Cc1ncc([N+](=O)[O-])n1CC(=O)NC1CCCCCC1	1	3	4	-7
COC(=O)N/N=C(\C)c1ccc(-n2ccnc2)cc1	5	-10	8	-5
CC(C)CC(N=Cc1c(O)c2ccccc2oc1=O)C(=O)O (centres undefined)	27	-6	3	-6
COc1ccc(C/C(C)=N/NC(=S)Nc2ccc(Cl)cc2)cc1	·	·	10	·
N#CCSc1nnc(-c2sc3ccccc3c2Cl)o1	4	2	61	-8
CC(=O)N/N=C(\C)C1COc2ccccc2O1 (centres undefined)	·	·	-1	·
CCCCCCC(=O)Nc1nc(C)c(-c2csc(Nc3cc(Cl)ccc3C)n2)s1	9	3	38	5
Cn1c2ccccc2c2cnn(CC(=O)Nc3ccc(F)cc3F)c(=O)c21	·	·	88*	·
CCCC(C(=O)NC1CCCC1)N(Cc1ccc2c(c1)OCO2)C(=O)c1snc(C(N)=O)c1N (centres undefined)	-17	9	36	54*
O=C(Nc1ccc(-c2nc3ccccc3o2)cc1)c1ccc2c(c1)OCO2	-3	3	85*	-1

High-throughput results deposited in PubChem BioAssay by several laboratories.
